According to PMC5540273 (PLoS ONE, 2017):

Assays:
Details in all cases: concentration: 1 μM, replicates: in singlicate; n = 1
ACVR2A = test system: ACVR2A
ACVR2B = test system: ACVR2B
ACVRL1 = test system: ACVRL1
ADCK3 = test system: T1, ADCK3
T1 construct: gene CABC1

ADCK4 = test system: ADCK4
AKT1 = test system: AKT1
AKT2 = test system: AKT2
AKT3 = test system: AKT3
ALK = test system: ALK
AMPK-alpha1 = test system: T2, AMPK-alpha1
T2 construct: gene PRKAA1

AMPK-alpha2 = test system: T3, AMPK-alpha2
T3 construct: gene PRKAA2

ANKK1 = test system: ANKK1
ARK5 = test system: T4, ARK5
T4 construct: gene NUAK1

ASK1 = test system: T5, ASK1
T5 construct: gene MAP3K5

ASK2 = test system: T6, ASK2
T6 construct: gene MAP3K6

AURKA = test system: AURKA
AURKB = test system: AURKB
AURKC = test system: AURKC
AXL = test system: AXL
BIKE = test system: T7, BIKE
T7 construct: gene BMP2K
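Further: KINOMEscan kinase panel screen.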

`COc1ccc(COc2cc(-n3cnc4ccccc43)sc2C(N)=O)cc1` [GSK1024304] was tested, and the “%Inh” value (ACVR2A) was 0%, the “%Inh” value (ACVR2B) was 0% and the “%Inh” value (ACVRL1) was 0%. For the same compound, the “%Inh” value (ADCK3) was 0%, the “%Inh” value (ADCK4) was 0% and the “%Inh” value (AKT1) was 0%. The “%Inh” value (AKT2) was 0%, the “%Inh” value (AKT3) was 54% and the “%Inh” value (ALK) was 23%. For the same compound, the “%Inh” value (AMPK-alpha1) was 26%, the “%Inh” value (AMPK-alpha2) was 0% and the “%Inh” value (ANKK1) was 8%. For the same compound, the “%Inh” value (ARK5) was 14%, the “%Inh” value (ASK1) was 0% and the “%Inh” value (ASK2) was 0%. The “%Inh” value (AURKA) was 2%, the “%Inh” value (AURKB) was 0% and the “%Inh” value (AURKC) was 12%. The “%Inh” value (AXL) was 0% and the “%Inh” value (BIKE) was 25%.
With `Cn1cc(-c2ccc3c(c2)CCN3C(=O)Cc2ccccc2Cl)c2c(N)ncnc21` [GSK2608885] the “%Inh” value (ACVR2A) was 0%, the “%Inh” value (ACVR2B) was 13% and the “%Inh” value (ACVRL1) was 3%. For the same compound, the “%Inh” value (ADCK3) was 1%, the “%Inh” value (ADCK4) was 88% and the “%Inh” value (AKT1) was 0%. The “%Inh” value (AKT2) was 0%, the “%Inh” value (AKT3) was 0% and the “%Inh” value (ALK) was 0%. For the same compound, the “%Inh” value (AMPK-alpha1) was 2%, the “%Inh” value (AMPK-alpha2) was 30% and the “%Inh” value (ANKK1) was 4%. For the same compound, the “%Inh” value (ARK5) was 94%, the “%Inh” value (ASK1) was 0% and the “%Inh” value (ASK2) was 0%. For the same compound, the “%Inh” value (AURKA) was 98%, the “%Inh” value (AURKB) was 86% and the “%Inh” value (AURKC) was 74%. For the same compound, the “%Inh” value (AXL) was 94% and the “%Inh” value (BIKE) was 23%.
In the case of `O=C(NOCC1CC1)c1ccc(F)c(F)c1Nc1ccc(I)cc1Cl`, the “%Inh” value (ACVR2A) was 0%, the “%Inh” value (ACVR2B) was 0% and the “%Inh” value (ACVRL1) was 0%. For the same compound, the “%Inh” value (ADCK3) was 0%, the “%Inh” value (ADCK4) was 0% and the “%Inh” value (AKT1) was 0%. The “%Inh” value (AKT2) was 0%, the “%Inh” value (AKT3) was 0% and the “%Inh” value (ALK) was 0%. The “%Inh” value (AMPK-alpha1) was 0%, the “%Inh” value (AMPK-alpha2) was 0% and the “%Inh” value (ANKK1) was 0%. The “%Inh” value (ARK5) was 0%, the “%Inh” value (ASK1) was 0% and the “%Inh” value (ASK2) was 0%. The “%Inh” value (AURKA) was 0%, the “%Inh” value (AURKB) was 0% and the “%Inh” value (AURKC) was 20%. For the same compound, the “%Inh” value (AXL) was 2% and the “%Inh” value (BIKE) was 43%.
With `Cc1ccc(C(=O)NCC(N)=O)cc1-n1c(C)cc(OCc2ccc(F)cc2F)c(Br)c1=O` the “%Inh” value (ACVR2A) was 0%, the “%Inh” value (ACVR2B) was 4% and the “%Inh” value (ACVRL1) was 28%. The “%Inh” value (ADCK3) was 27%, the “%Inh” value (ADCK4) was 2% and the “%Inh” value (AKT1) was 29%. The “%Inh” value (AKT2) was 19%, the “%Inh” value (AKT3) was 0% and the “%Inh” value (ALK) was 0%. The “%Inh” value (AMPK-alpha1) was 30%, the “%Inh” value (AMPK-alpha2) was 11% and the “%Inh” value (ANKK1) was 0%. The “%Inh” value (ARK5) was 0%, the “%Inh” value (ASK1) was 12% and the “%Inh” value (ASK2) was 0%. For the same compound, the “%Inh” value (AURKA) was 0%, the “%Inh” value (AURKB) was 0% and the “%Inh” value (AURKC) was 8%. The “%Inh” value (AXL) was 11% and the “%Inh” value (BIKE) was 7%.
`CNc1ncnc2[nH]ncc12` [SKF-18355] was tested, and the “%Inh” value (ACVR2A) was 4%, the “%Inh” value (ACVR2B) was 40% and the “%Inh” value (ACVRL1) was 0%. For the same compound, the “%Inh” value (ADCK3) was 0%, the “%Inh” value (ADCK4) was 10% and the “%Inh” value (AKT1) was 0%. For the same compound, the “%Inh” value (AKT2) was 0%, the “%Inh” value (AKT3) was 4% and the “%Inh” value (ALK) was 0%. The “%Inh” value (AMPK-alpha1) was 0%, the “%Inh” value (AMPK-alpha2) was 0% and the “%Inh” value (ANKK1) was 0%. For the same compound, the “%Inh” value (ARK5) was 0%, the “%Inh” value (ASK1) was 0% and the “%Inh” value (ASK2) was 0%. The “%Inh” value (AURKA) was 2%, the “%Inh” value (AURKB) was 34% and the “%Inh” value (AURKC) was 0%. For the same compound, the “%Inh” value (AXL) was 0% and the “%Inh” value (BIKE) was 0%.
For `CN(C1=C(c2ccccc2)C(=O)NC1=O)c1ccccc1` [SB-334860], the “%Inh” value (ACVR2A) was 0%, the “%Inh” value (ACVR2B) was 4% and the “%Inh” value (ACVRL1) was 0%. For the same compound, the “%Inh” value (ADCK3) was 12%, the “%Inh” value (ADCK4) was 15% and the “%Inh” value (AKT1) was 0%. For the same compound, the “%Inh” value (AKT2) was 23%, the “%Inh” value (AKT3) was 0% and the “%Inh” value (ALK) was 0%. For the same compound, the “%Inh” value (AMPK-alpha1) was 0%, the “%Inh” value (AMPK-alpha2) was 23% and the “%Inh” value (ANKK1) was 9%. The “%Inh” value (ARK5) was 42%, the “%Inh” value (ASK1) was 12% and the “%Inh” value (ASK2) was 0%. The “%Inh” value (AURKA) was 21%, the “%Inh” value (AURKB) was 10% and the “%Inh” value (AURKC) was 0%. For the same compound, the “%Inh” value (AXL) was 0% and the “%Inh” value (BIKE) was 0%.
With `Nc1nccc(-c2c(-c3ccc(F)cc3)ncn2C2CCN(CC(F)(F)F)CC2)n1` [SB-236560] the “%Inh” value (ACVR2A) was 0%, the “%Inh” value (ACVR2B) was 0% and the “%Inh” value (ACVRL1) was 0%. For the same compound, the “%Inh” value (ADCK3) was 0%, the “%Inh” value (ADCK4) was 47% and the “%Inh” value (AKT1) was 0%. The “%Inh” value (AKT2) was 0%, the “%Inh” value (AKT3) was 0% and the “%Inh” value (ALK) was 29%. For the same compound, the “%Inh” value (AMPK-alpha1) was 0%, the “%Inh” value (AMPK-alpha2) was 0% and the “%Inh” value (ANKK1) was 0%. For the same compound, the “%Inh” value (ARK5) was 0%, the “%Inh” value (ASK1) was 0% and the “%Inh” value (ASK2) was 0%. For the same compound, the “%Inh” value (AURKA) was 2%, the “%Inh” value (AURKB) was 0% and the “%Inh” value (AURKC) was 0%. For the same compound, the “%Inh” value (AXL) was 46% and the “%Inh” value (BIKE) was 0%.
With `Cc1nnc(-c2ccc3occ(-c4ccc(C(C)O)cc4)c3c2)o1` (centres unmarked) the “%Inh” value (ACVR2A) was 9%, the “%Inh” value (ACVR2B) was 27% and the “%Inh” value (ACVRL1) was 8%. The “%Inh” value (ADCK3) was 0%, the “%Inh” value (ADCK4) was 0% and the “%Inh” value (AKT1) was 17%. For the same compound, the “%Inh” value (AKT2) was 0%, the “%Inh” value (AKT3) was 4% and the “%Inh” value (ALK) was 0%. For the same compound, the “%Inh” value (AMPK-alpha1) was 0%, the “%Inh” value (AMPK-alpha2) was 14% and the “%Inh” value (ANKK1) was 3%. The “%Inh” value (ARK5) was 35%, the “%Inh” value (ASK1) was 0% and the “%Inh” value (ASK2) was 11%. The “%Inh” value (AURKA) was 13%, the “%Inh” value (AURKB) was 27% and the “%Inh” value (AURKC) was 23%. The “%Inh” value (AXL) was 3% and the “%Inh” value (BIKE) was 18%.
For `Cc1nnc(-c2ccc3ncc(-c4ccc(S(C)=O)cc4)n3c2)o1` (centres unmarked), the “%Inh” value (ACVR2A) was 0%, the “%Inh” value (ACVR2B) was 0% and the “%Inh” value (ACVRL1) was 0%. The “%Inh” value (ADCK3) was 0%, the “%Inh” value (ADCK4) was 18% and the “%Inh” value (AKT1) was 3%. For the same compound, the “%Inh” value (AKT2) was 15%, the “%Inh” value (AKT3) was 2% and the “%Inh” value (ALK) was 40%. For the same compound, the “%Inh” value (AMPK-alpha1) was 1%, the “%Inh” value (AMPK-alpha2) was 0% and the “%Inh” value (ANKK1) was 0%. For the same compound, the “%Inh” value (ARK5) was 0%, the “%Inh” value (ASK1) was 0% and the “%Inh” value (ASK2) was 9%. For the same compound, the “%Inh” value (AURKA) was 18%, the “%Inh” value (AURKB) was 21% and the “%Inh” value (AURKC) was 0%. The “%Inh” value (AXL) was 11% and the “%Inh” value (BIKE) was 0%.
`COc1cc2c(cc1OC[C@@H](O)CO)ncc1c3ccc(C#N)cc3[nH]c21` was tested, and the “%Inh” value (ACVR2A) was 0%, the “%Inh” value (ACVR2B) was 1% and the “%Inh” value (ACVRL1) was 0%. The “%Inh” value (ADCK3) was 0%, the “%Inh” value (ADCK4) was 0% and the “%Inh” value (AKT1) was 0%. For the same compound, the “%Inh” value (AKT2) was 0%, the “%Inh” value (AKT3) was 0% and the “%Inh” value (ALK) was 15%. The “%Inh” value (AMPK-alpha1) was 0%, the “%Inh” value (AMPK-alpha2) was 0% and the “%Inh” value (ANKK1) was 73%. For the same compound, the “%Inh” value (ARK5) was 0%, the “%Inh” value (ASK1) was 0% and the “%Inh” value (ASK2) was 0%. The “%Inh” value (AURKA) was 6%, the “%Inh” value (AURKB) was 52% and the “%Inh” value (AURKC) was 0%. For the same compound, the “%Inh” value (AXL) was 17% and the “%Inh” value (BIKE) was 96.2%.
